Results on twelve compounds are retold here after PubChem BioAssay (NCI).

SMILES strings stand for the structures. Several values for one entry are separate records, joined by “and”; a condition that tells them apart may be missing. Identical values can stand only once. About 83,000 compounds went through this panel and 20% of them were active in at least one assay; those are over-represented in the sample as a whole.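 Compound tested at a single concentration for 48 hours in 96-well plates; a percent growth value below 10 was scored as active.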 Unmarked numbers belong to inactive results. Activity calls are given as the source filed them.

What all share (test): NCI-60 one-dose screen, 48 h (100 = growth as untreated, 0 = no growth, -100 = all killed)
In assay [1] the test system is HCT-15 colon. The settings on record: 10 µM unless noted.
The test system of assay [2] is HT29 colon. Particulars: 10 µM unless noted.
For assay [3], the system named is SNB-75 CNS. The settings on record: 10 µM unless noted.
Assay [4] relates to U251 CNS. The settings on record: 10 µM unless noted.
Assay [5] has as its system PC-3 prostate. The settings on record: 10 µM unless noted.
Assay [6] deals with SK-MEL-5 melanoma. The settings on record: 10 µM unless noted.
For assay [7], the system named is UACC-62 melanoma.
Assay [8] relates to LOX IMVI melanoma. Particulars: 10 µM unless noted.
Assay [9] concerns SK-MEL-28 melanoma. Particulars: 10 µM unless noted.
Assay [10] concerns SNB-19 CNS. Particulars: 10 µM unless noted.

`C=CCOc1ccc(N=NC(C#N)C#N)cc1`: the growth in [1] is 56.9%; in assay [2] it was 72.7%; in assay [3] it was 74.3%; in assay [4], 84.6%; in assay [5] it was 70.4%; in assay [6] it was 91.8%. Also, the growth in assay [7] (10 µM unless noted) is 47.7%; in [8], 26%; in [9] it was 65.1%.

Turning to `O=C(/C=C/c1cccc(Cl)c1)c1ccccc1`, the growth is 56.7% and 62.8% in [1]; 95.2% and 32.4% in assay [2]; 104% and 95.2% in assay [3]; 75.9% and 45% in [4]; 96% and 88.8% in [5]; 94% and 93.4% in [6]. The growth in assay [7] (10 µM unless noted) was 81.5%; in [9], 114% and 109%.

For the compound `O=C1C=CC(=O)N1C1c2ccccc2-c2ccccc21`, the growth in [1] is 61.6%; in assay [2] it was 92.9%; in assay [3], 74.9%; in assay [5], 94.1%; in [6], 105%; in assay [7] (10 µM unless noted) it was 102%. Besides, the growth in [9] was 104%.

With `COc1cc(NS(C)(=O)=O)ccc1Nc1c2ccccc2nc2ccccc12`, the growth is 29.4% [2.5 µM] in assay [1]; 43.4% [2.5 µM] in assay [2]; 27.9% [2.5 µM] in [3]; 18.7% [2.5 µM] in assay [4]; 52.8% [2.5 µM] in assay [5]; 3.48% [2.5 µM] (active) in assay [6]. Moreover, the growth was 29.1% in assay [7] (2.5 µM); -86.2% (active) and -100% (active) in assay [7] (250 µM); 23.8% [2.5 µM] in assay [8]; 52.5% and 63.7% and 53.8% in [9].

Regarding `CC1(C)CC([P+](c2ccccc2)(c2ccccc2)c2ccccc2)=NN1`, the growth in assay [1] was 94.3%; in [2] it was 24.9%; in assay [3], 34.3%; in assay [4] it was 25.5%; in assay [5], 29.1%; in assay [6] it was 12.4%. Besides, the growth was 32.2% in assay [7] (10 µM unless noted), 43.1% in [8] and 67.9% in assay [9].

As to `N#CC1C(=O)SC2c3ccccc3C(=O)c3ccccc3C12` (centres undefined), the growth was 111% in [1]; 97.7% in assay [2]; 96.3% in [3]; 92% in assay [4]; 82.1% in assay [5]; 97.2% in [6]. Moreover, the figures for the growth in assay [7] (10 µM unless noted) and in [9] were 89.2% and 112%, respectively.

For the compound `CN(C)c1ccc(/C=N/N=C(\C#N)[S][Sn]([Cl])([c]2ccccc2)[c]2ccccc2)cc1`, the growth in assay [1] is -30.6% (active); in assay [2], 19.2%; in [3], 8.38% (active); in assay [4] it was 57.3%; in assay [5], 68.6%; in assay [6] it was 37%. Moreover, the growth in [7] (10 µM unless noted) is 34.7%; in [8] it was -92.8% (active); in [9], -48.7% (active).

Regarding `CCC(=O)Sc1ccccc1C(=O)Nc1ccc(Cl)cc1`, the growth was 46% in assay [1]; 17% in [2]; 76.7% in [3]; 36.5% in assay [4]; 66.9% in assay [5]; 25.2% in assay [6]. For the same compound, the growth is 54.1% in assay [7] (10 µM unless noted), 42.2% in assay [8] and 49.8% in assay [9].

Consider `Cc1ccc2c(ccc3c[n+]4c5ccccc5ccc4n32)c1`, for which the growth is 79.6% in [1]; 8.52% (active) in assay [2]; 8.15% (active) in assay [3]; 8.46% (active) in assay [5]; -81% (active) in assay [6]; -48.9% (active) in [7] (10 µM unless noted). For the same compound, the growth was 22.5% in assay [8] and -28.1% (active) in assay [9].

For `N#CSCc1ccc(CSC#N)c(Cl)c1`, the growth was 37.1% in assay [1]; 34.7% in assay [2]; 32.2% in assay [3]; 85.8% in [4]; 81.6% in assay [5]; 65.2% in assay [6]. Further, the growth in assay [7] (10 µM unless noted) is 72.2%; in [8], 46.6%; in assay [9], 83.3%.

`C1=C(c2ccccc2)C(c2ccc(OCCN3CCCCC3)cc2)Oc2ccccc21` (centres undefined): the growth in assay [1] is 23.2%; in [3], 56.5%; in assay [10] it was 53.7%; in assay [4], 38.2%; in [5], 60.6%; in assay [6] it was -95.5% (active). Besides, the growth in [7] (10 µM unless noted) was -41% (active); in assay [8], -76.9% (active); in assay [9], -51.2% (active).

Take `Cn1c2ccccc2c2nnc(N/N=C/c3ccccn3)nc21`: the growth in assay [1] was 27.6%; in assay [2] it was 37%; in assay [3], 31%; in assay [4], 14.2%; in assay [5] it was 28.4%; in [6], -44.1% (active). In addition, the growth in assay [7] (10 µM unless noted) was -6.2% (active); in [8], 1.32% (active); in assay [9], 18.5%.
